Assay outcomes: PubChem BioAssay, National Center for Advancing Translational Sciences (NCATS)
In the library only some 12% were active in any assay of this set; here they are far more common.
Pf growth 96h: P. falciparum growth inhibition at 96 hour, primary screen for plastid delayed-death inhibitors. P. falciparum luciferase reporter growth, 96 h. Potency, µM (series often up to 28.7 µM), for the others: at the top dose activity change, negative = inhibition, most hits filed as inhibitors. actives 6.9% (n = 320,000); also: potency is read from the fitted curve at half-maximal effect; % is scaled to controls: 0 for no effect and ±100 for the full control effect
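96 h incubation, 37 C, 5% CO2, of luciferase-reporter P. falciparum-infected RBCs (2% hematocrit, 0.05% parasitemia final) with test compounds; endpoint luminescence.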
Sm TGR block: S. mansoni TGR enzyme inhibition; Potency, µM (doses to about 114 µM), for the others: top-dose activity change, negative = inhibition, hits mostly inhibitors; Q962Y6; purified TGR, DTNB reduction, TNB absorbance 405 nm; actives 3% (n = 360,000); also: potency is read from the fitted curve at half-maximal effect; % is scaled to controls: 0 for no effect and ±100 for the full control effect; nearly all actives have a fitted effect of over 60% in size
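TGR 20 nM + NADPH 100 uM (dispensed conc.), cpd preinc 15 min RT; start with NADPH (500 uM addition) then DTNB (15 mM addition). Kinetic TNB absorbance, 405 nm filter. Four-parameter Hill fit across titration.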
AmpC inh detg: inhibitors of E. coli AmpC beta-lactamase with detergent; P00811; AmpC hydrolysis of nitrocefin, absorbance 480 nm, 0.01% Triton; Potency, µM (highest dose often 114 µM), without a hit: top-dose activity change, negative = inhibition, actives largely listed as inhibitors; actives 0.041% (n = 370,000); AID 485294;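 also: potency is read from the fitted curve at half-maximal effect; 0% = no-compound wells and -100% = no-enzyme wells; nearly all actives have a fitted effect of over 25% in size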
Target sequence (P00811 whole entry, looked up): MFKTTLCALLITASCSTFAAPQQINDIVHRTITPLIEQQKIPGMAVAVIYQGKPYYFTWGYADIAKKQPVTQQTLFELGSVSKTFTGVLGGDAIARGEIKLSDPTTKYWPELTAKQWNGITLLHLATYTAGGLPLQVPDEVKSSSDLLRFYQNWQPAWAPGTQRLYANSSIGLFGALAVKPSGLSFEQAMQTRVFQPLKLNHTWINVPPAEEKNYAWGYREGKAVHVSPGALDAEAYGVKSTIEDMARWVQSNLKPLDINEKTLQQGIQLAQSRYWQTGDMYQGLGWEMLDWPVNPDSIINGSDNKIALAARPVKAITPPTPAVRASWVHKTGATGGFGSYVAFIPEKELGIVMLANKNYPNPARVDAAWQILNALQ
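AmpC (5.3 nM in the dispensed reagent) in 20 mM phosphate pH 7.0 with 0.01% (detergent screen) or 0.0001% Triton X-100 was preincubated with compounds for 15 min at room temperature. Nitrocefin was then added from an 800 uM solution, and hydrolysis was followed at 480 nm.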
AmpC inh no detg: blocks E. coli AmpC beta-lactamase in detergent-free assay; AmpC nitrocefin hydrolysis, absorbance 480 nm, 0.0001% Triton; Potency, µM (series often up to 57.1 µM), for the others: at the top dose activity change, negative = inhibition, usual class: inhibitors; actives 0.52% (n = 330,000);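 also: potency is read from the fitted curve at half-maximal effect; plate controls were no compound for no effect and no enzyme for full effect; nearly all actives have a fitted effect of over 20% in size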
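20 mM phosphate pH 7.0 + 0.01% (detergent screen) or 0.0001% Triton X-100; 5.3 nM AmpC reagent; cpd preinc 15 min RT; nitrocefin (800 uM stock) to start; A480 q20 s × 4 min; Activity was normalised to no-enzyme and no-compound control wells.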
Pf growth 48h: P. falciparum growth inhibition at 48 hours (one generation). P. falciparum luciferase growth in erythrocytes, 48 h. actives 5.9% (n = 310,000). AID 504832. Potency, µM (highest dose often 28.7 µM), without a hit: at the top dose activity change, negative = inhibition, most hits filed as inhibitors; also: potency is read from the fitted curve at half-maximal effect; % is scaled to controls: 0 for no effect and ±100 for the full control effect
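Growth was read as firefly luciferase luminescence after a 48 h, 37 C, 5% CO2 exposure of compounds to reporter-bearing P. falciparum cultures (0.1% parasitemia, 2% hematocrit final) in Albumax-supplemented RPMI 1640.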
SARS PLpro yeast-1: SARS-CoV PLP inhibition in yeast; S. cerevisiae expressing SARS-CoV PLpro, growth rescue; actives 0.19% (n = 330,000); Potency, µM (titrated, usually from 32.9 µM), without a hit: top-dose activity, positive = growth rescue, most hits filed as activators; calls by dose curve; also: potency is read from the fitted curve at half-maximal effect; 0% is about no effect; nearly all actives have a fitted effect of over 55% in size
SARS PLpro yeast-2: Validates SARS-CoV PLpro inhibitor hits in yeast; shares compounds with SARS PLpro yeast-1; yeast expressing SARS-CoV PLpro, growth phenotype rescue; actives 19% (n = 1,000); calls only; call rule not given here
Starred values were filed as active, the others as inactive; i = inactive; u = inconclusive; x = no result given; + = active, no number. Unless noted, calls follow the shape of the dose curve; as a rule, active = well fitted curve in the direction sought with a large enough effect; inconclusive = small, poorly fitted or top-dose-only effect, or another doubt; inactive = no such curve, though single readings can be large; an effect the other way counts as inactive or inconclusive.

SMILES	Pf growth 96h	Sm TGR block	AmpC inh detg	AmpC inh no detg	Pf growth 48h	SARS PLpro yeast-1	SARS PLpro yeast-2
Cc1ccc2c(c1)N(C(=O)CCC(=O)NC1CCN(Cc3ccccc3)CC1)CC(C)O2 (centres undefined)	35%	-4%	u	78%	-14%	u	i
O=C(NCc1ccc(CNC(=O)c2ccco2)cc1)c1ccco1	12µM*	3%	0%	-23%	-3%	u	i
Cc1ccc(Nc2nc(NCCCN3CCOCC3)nc(N)c2[N+](=O)[O-])cc1	4%	-6%	-19%	-17%	-7%	u	i
CC(C)N(Cc1nc(-c2ccccc2)no1)C(=O)C(C)(C)C	x	2%	0%	17%	37%	7%	x
COc1ccc(CCn2cc3c(c2-c2ccccc2Br)c(=O)n(C)c(=O)n3C)cc1OC	x	-17%	4%	x	x	x	x
CCN(CC)S(=O)(=O)c1ccc(S(=O)(=O)N2CCCC2C(=O)O)cc1 (centres undefined)	-12%	-2%	u	-10%	x	22µM*	i
CCOCCCn1c(N)c(C(=O)Nc2sc3c(c2C(=O)OC)CCCC3)c2nc3ccccc3nc21	u	-1%	5%	12%	15µM*	u	u
O=C(NCc1ccccc1Cl)c1ccc2nc[nH]c2c1	17%	1%	-9%	-21%	19%	-20%	x
COc1ccc(OC)c(-c2c3cc(O)c(=O)cc-3oc3cc(O)c(O)cc23)c1	32%	u	-4%	28µM*	10µM*	u	+
O=C(CC1CC2CCC1C2)NCCc1ccc(Cl)cc1 (centres undefined)	45%	-5%	u	5%	26%	-5%	x
CN(C)CCCN(C(=O)c1ccc(S(=O)(=O)N2CCCCCC2)cc1)c1nc2ccc(F)cc2s1	u	-19%	-2%	177%	u	u	i
Cc1sc2ncn(CC(=O)NCC(=O)N3CCN(c4ccccc4F)CC3)c(=O)c2c1C	7%	7%	2%	-5%	39%	-2%	x
CCOC(=O)c1nn(-c2ccc(OC)cc2)c(=O)c2c(N)scc12	3%	-3%	u	u	u	-3%	x
COc1ccc(/C=C2\CN(Cc3ccccc3)C/C(=C\c3ccc(OC)cc3)C2=O)cc1	u	8%	-5%	-14%	-21%	20µM*	i
CCC(C(=O)Nc1cccc(OC)c1)n1nc(C)c2c(C)n(-c3ccccc3)nc2c1=O (centres undefined)	38%	-1%	-9%	-7%	u	-2%	x
COC(=O)c1cc2ccsc2n1CC(=O)N(C)C1CCCCC1	x	-1%	u	-10%	6%	-3%	x
Cc1ccc2c(c1)-c1nc(-c3ccccc3)cc(-c3ccccc3)c1CO2	x	5%	0%	x	x	x	x
CN(Cc1ccccc1)c1ccc2cc(S(=O)(=O)N3CCCCC3)ccc2n1	x	5%	2%	x	x	x	x
COc1ccc2c(=O)c3c(=O)n(Cc4ccco4)c(C4CCCCC4)nc3oc2c1	u	-13%	-17%	-16%	u	3%	x
O=C(NNC(=O)C1[C@H]2CCCC[C@@H]12)Nc1cccc2ccccc12 (some centres undefined)	48%	-10%	7%	-27%	44%	1%	x
Cn1c(=O)c2c(-c3ccccc3)n(-c3cccc(C#N)c3)cc2n(C)c1=O	x	-5%	-3%	x	x	x	x
COc1cc2nc(CN3C(=O)c4ccccc4C3=O)oc(=O)c2cc1OC	-5%	3%	u	-2%	1%	22µM*	i
O=C(NC1CCCCC1)/C(=N\O)c1ccccn1	-18%	14%	-2%	-12%	-12%	u	i
O=C(N/N=C/c1c(O)ccc2ccccc12)c1ccc[n+](CCO)c1	5.2µM*	1%	3%	-3%	9.3µM*	0.89µM*	i
COc1ccc(N2CCN(C(=O)CCS(=O)(=O)c3ccc4c(c3)CCN4C(=O)C3CC3)CC2)cc1	u	0%	3%	14%	-20%	2%	x
SMILES	Pf growth 96h	Sm TGR block	AmpC inh detg	AmpC inh no detg	Pf growth 48h	SARS PLpro yeast-1	SARS PLpro yeast-2
Cc1ccc(C)c(N2CCN(C(=O)CCc3nnc4n(C)c(=O)c5ccccc5n34)CC2)c1	x	3%	18%	x	x	x	x
O=C(COC(=O)/C=C/c1cccs1)Nc1nc(-c2ccccc2)cs1	u	22µM*	-8%	-24%	-18%	14µM*	+
Cc1ccc(S(=O)(=O)c2nnn3c2nc(N2CCC(C)CC2)c2cc(Cl)ccc23)cc1C	x	4%	-4%	x	x	x	x
O=C(CCN1C(=O)[C@@H]2Cc3ccccc3CN2C1=O)N[C@@H](Cc1ccccc1)C(=O)O	35%	6%	u	-45%	5%	6.3µM*	i
O=C(Nc1cccc(NC(=O)c2ccccc2Cl)c1)c1ccco1	8%	-4%	1%	-2%	11%	-2%	x
Cc1cc(C)nc(NS(=O)(=O)c2ccc(NC(=S)NC(=O)CC(C)C)cc2)n1	15%	u	0%	-25%	-3%	u	i
CCn1nnc(-c2ccccc2NS(=O)(=O)c2ccc(S(=O)(=O)N(C)C3CCCCC3)cc2)n1	u	0%	-6%	-13%	x	u	+
CCOc1ccccc1-c1c2cc(O)c(=O)cc-2oc2cc(O)c(O)cc12	26%	45µM*	u	-55%	13µM*	11µM*	+
COc1cc2[nH]c3c(=O)n(CCN4CCCCC4)cnc3c2cc1OC	-10%	0%	-19%	-31%	-16%	u	i
C/C(=N\NC(=O)c1ccccc1)c1c(C)[nH]n(-c2ccccc2)c1=O	-11%	-10%	-1%	-35%	-2%	6.3µM*	i
COCCn1c(=O)[nH]c2cc(C(=O)N3CCN(c4ccc(F)cc4)CC3)ccc2c1=O	x	-8%	u	x	x	x	x
